Shown are actives, neighbours in structure and some others; about 19% of the full set was active somewhere.
TDP1 cell CPT = growth inhibition of DT40 Tdp1-/-;hTDP1 cells with camptothecin (screen for TDP1 inhibitors). AID 686979. chicken DT40 Tdp1-/-;hTDP1 cells + 20 nM CPT, ATP luminescence, 48 h. 420,000 tested, 12% active. Potency, µM (doses to about 46.2 µM), usual class: inhibitors; note: nearly all actives have a fitted effect of over 55% in size
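Cell growth measured by CellTiter-Glo luminescence after a minimum 48 h, 37 C compound exposure with 20 nM CPT in Tdp1-knockout DT40 cells stably expressing hTDP1, seeded 400/well; qHTS titration format.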
IL-1B inflam inh = inflammasome signaling inhibition, IL-1 beta readout. activity change, % at 57.5 µM. THP-1 LPS/ATP IL-1B secretion, AlphaLISA, 16 h; hits give low values. 360,000 tested, 4.7% active; in the data active = activity change below about -50%; inconclusive = mostly about -30% to -49%
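Secreted IL-1B measured by AlphaLISA bead assay after 16 h compound exposure of THP-1 cells; compounds (final up to 57.5 uM) added 1 h before LPS (250 ng/mL) and ATP (1.25 mM) stimulation; lower signal means less secretion.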
HT1080 IDH1KD tx = kills HT-1080 cells with IDH1 knockdown; HT-1080 IDH1 knockdown viability, ATP luminescence, 48 h; Potency, µM (series often up to 46.1 µM), hits mostly cytotoxic; 360,000 tested, 2% active
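IDH1KD HT-1080 cells, 750/well, RPMI + 5% FBS; compound pinned after 2 h settling; 48 h, 37 °C; CellTiter-Glo luminescence; % activity normalised to DMSO and no-cell wells; curves fitted, classed by r2 and efficacy.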
HT1080NT lethal = kills 2HG-producing HT-1080-NT fibrosarcoma cells; HT-1080-NT fibrosarcoma viability, CellTiter-Glo ATP luminescence, 48 h; Potency, µM (highest dose often 46.1 µM), most hits filed as cytotoxic; 360,000 tested, 1.6% active;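 note: NT is the 2HG producing partner of a matched IDH1 knockdown line; nearly all actives have a fitted effect of over 55% in size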
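Viability of the 2HG-overproducing fibrosarcoma line after 48 hours of compound exposure at 37 degrees C was determined by luminescence with CellTiter-Glo, and concentration-effect curves were then fitted and categorized.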
DT40 TDP1 no CPT = qHTS for Inhibitors of human tyrosyl-DNA phosphodiesterase 1 (TDP1): qHTS in cells in absence of CPT; DT40 Tdp1-/- hTDP1 cells, no CPT, ATP luminescence, 48 h; Potency, µM (series often up to 46.2 µM), actives largely listed as inhibitors; 420,000 tested, 15% active; AID 686978, 2013; note: nearly all actives have a fitted effect of over 55% in size
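Readout: luminescence from CellTiter-Glo after 30 min in the dark at RT. Cells: DT40 Tdp1-/- with stable hTDP1, 400/well. Exposure: compounds alone, ≥48 hr, 37 °C.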
ELG1 DNA repair = ELG1-dependent DNA repair inhibition. 330,000 tested, 2.3% active. Potency, µM (series often up to 46.1 µM), most hits filed as inhibitors. HEK293T ELG1-luciferase reporter, luminescence, 16 h; DNA damage induced by 5-fluorouridine; note: nearly all actives have a fitted effect of over 55% in size
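Quantitative HTS, concentration-response format. 2,000 cells/well co-treated with 5-fluorouridine and compound, 16 hr in 5% CO2 at 37 °C; ONE-Glo luminescence read after 30 min.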
A number is an active result; . = inactive; ? = inconclusive; / = no result given; ! = not confirmed by another sample; [ ] = remark or other dose. Unless noted, calls come from the whole dose curve; as a rule, active = well fitted curve in the direction sought with a large enough effect; inconclusive = small, poorly fitted or top-dose-only effect, or another doubt; inactive = no such curve, though single readings can be large; an effect the other way counts as inactive or inconclusive.

SMILES	TDP1 cell CPT	IL-1B inflam inh	HT1080 IDH1KD tx	HT1080NT lethal	DT40 TDP1 no CPT	ELG1 DNA repair
Cc1cc(=O)oc2cc(OCC(=O)Nc3c(Cl)cccc3C(F)(F)F)ccc12	?	.	.	.	13µM	?
O=C(NCc1ccc(Cl)cc1)C1CCN(S(=O)(=O)c2ccc(F)cc2)CC1	3.66µM	-63.8	.	.	18.4µM!	.
Cc1ccccc1NC(=O)c1ccc(NC(=O)C2CCCO2)cc1 (stereo unspecified)	.	.	.	.	.	?
CCN(CC)C(=O)c1sc2c(c1C)c(=O)n(-c1ccccc1)c(=O)n2CC(=O)Nc1ccc(C)cc1C	?	/	/	/	.	/
COc1ccc(-c2cc(C(=O)NCc3ccco3)c3ccccc3n2)cc1OC	?	.	.	.	18µM	/
COC(=O)c1ccccc1NC(=O)NCCc1ccc(OC)c(OC)c1	.	.	.	.	?	?
COc1ccc(OCC(O)Cn2c(N3CCCCC3)nc3c2c(=O)n(C)c(=O)n3C)cc1 (stereo unspecified)	?	.	.	.	16µM	?
CCOc1ccc(S(=O)(=O)N2CCOCC2)cc1NC(=O)CN1C(=O)NC(CC)(c2ccccc2)C1=O (stereo unspecified)	.	.	.	.	.	.
COc1ccc(-c2nc(CS(=O)CC(=O)NCc3ccc(Cl)cc3)c(C)o2)cc1OC (stereo unspecified)	?	.	.	.	?	.
CCCCN(C)C(=O)c1nc2ccccn2c1CN1CCC[C@H]1CO	.	.	.	.	.	.
Cc1nn(CC(=O)NCCCN2CCN(Cc3ccccc3)CC2)c(=O)c2cc(-c3ccccc3)nn12	?	.	.	.	20.6µM	.
COc1ccc(NC(=S)NNC(=O)c2ccco2)c(OC)c1	.	.	.	.	.	/
COC(=O)c1scc(-c2ccc(C)cc2)c1S(=O)(=O)N1CCN(c2ccc(C(C)=O)cc2)CC1	23µM	/	/	/	?	/
CC(C(=O)NC1(C#N)CCCCC1)N(C)CC(=O)Nc1ccc(Cl)c(Cl)c1 (stereo unspecified)	?	.	.	.	18.4µM	.
O=C(CSc1nc2c([nH]c3ccccc32)c(=O)n1-c1ccc(F)cc1)N1CCc2ccccc21	.	/	/	/	?	/
Cc1ccc(C(=O)O)cc1NC(=O)c1nsc2ccccc12	.	/	/	/	.	/
CCCCOc1ccc(C(=O)N(Cc2ccco2)Cc2ccco2)cc1	?	/	/	/	20.6µM	/
Cc1ccc(Sc2nc(-c3ccccc3)nnc2C(F)(F)F)cc1	21µM	.	.	.	21µM	.
COC(=O)c1ccc(NC(=O)COc2ccc(N(C)S(=O)(=O)c3ccc(C)cc3)cc2)cc1	16µM	.	.	.	?	?
Nc1nc(-c2ccccc2)c(CCCNc2ccccc2)c(=O)[nH]1	?	.	.	.	?	/
O=C(NCc1ccco1)c1ccc(COCC(F)(F)F)cc1	.	.	.	.	.	.
CN(Cc1ccon1)C(=O)c1cnn(-c2ncc3c(n2)-c2ccccc2CCC3)c1C1CC1	.[9.04 µM]	/	/	/	?	/
CCOC(=O)C(C)Sc1nc(-c2ccccn2)ncc1OC (stereo unspecified)	2.9µM	.	.	.	5.8µM	.
Cc1cc(C)n(-c2nc3ccccc3nc2N2CCN(S(=O)(=O)c3ccc4ccccc4c3)CC2)n1	?	.	.	.	14µM	.
COC(=O)c1ccccc1NC(=O)c1nc(-c2ccc(Cl)cc2)n2c1CCCCC2	.	/	/	/	?	/
SMILES	TDP1 cell CPT	IL-1B inflam inh	HT1080 IDH1KD tx	HT1080NT lethal	DT40 TDP1 no CPT	ELG1 DNA repair
COc1cccc(C(c2c(NC(=O)c3ccco3)sc(C)c2C)N2CCOCC2)c1 (stereo unspecified)	?	.	.	.	?	.
O=C(CS(=O)(=O)Cc1ccccc1)Nc1nc2c(s1)CCCC2	.	.	.	.	.	.
OC(c1ccc(F)c(F)c1)c1nc(-c2csc3ccccc23)cs1 (stereo unspecified)	23µM	.	?	?	?	/
COc1ccc(/C=C/C(=O)NC(=S)NNC(=O)c2c(-c3ccccc3)noc2C)cc1	?	.	?	.	26µM	.
CCOc1ccc(S(=O)(=O)N(CC(=O)NCCSCc2ccccc2)c2ccccc2)cc1	.	/	/	/	.	/
Cc1ccc(CCNc2ncnc3onc(C)c23)cc1	1.8µM	/	/	/	0.82µM	/
COc1ccc(CN(C)CC(=O)Nc2cccc(S(=O)(=O)N3CCCC3)c2)cc1F	?	.	.	.	18µM	?
C=CCN1C(=O)c2ccc(C(=O)N3CCC(C(N)=O)CC3)cc2C1=O	.	.	.	.	.	.
Cc1ccc(NC(=O)c2cn3c4c(ccc(Cl)c4c2=O)OC(C)C3)c(C)c1 (stereo unspecified)	.	/	/	/	.	/
CCn1c(-c2ccc(N(C)C)cc2)nc2ccccc21	12µM	.	?	.	3.7µM	?
Clc1ccccc1Cn1c(/C=C/c2ccco2)nc2ccccc21	?	?	23µM	?	?	.
COC(=O)c1ccc2nc(-c3cccc(Cl)c3)c(CC3CCCCC3)n2c1	.	.	.	.	.	/
Cc1c(C(=O)N2CCc3ccccc3C2)oc2ccccc12	?	.	.	.	?	?
CCCS(=O)(=O)NC(=O)C1(C)CCN(C(=O)c2nc(C)oc2C)C1 (stereo unspecified)	.	.	.	.	.	/
Cc1cc(N)c(-n2cc3c(c2-c2ccc(Br)cc2)c(=O)n(C)c(=O)n3C)cc1C	16µM	/	/	/	13µM	/
Cc1ccc(C(C)C)c(OCC(=O)Nc2cc(-c3nc4ccccc4[nH]3)ccc2C)c1	4.61µM	/	/	/	3.66µM	/
CC(C)OCCCNC(=O)c1c(N)n(/N=C/c2ccccn2)c2nc3ccccc3nc12	?	.	.	.	23µM	7.3µM
COc1ccc(-c2noc(CCC(=O)NCc3cccnc3)n2)cc1	?	.	.	.	.	.
COc1ccc(CCNC(=O)c2nc(SCc3ccc(F)cc3)ncc2Cl)cc1OC	20.6µM	/	/	/	?	/
CCC(=O)N1CCc2cc(CNC(=O)Cc3ccc(OC)c(OC)c3)ccc21	.	/	/	/	?	/
Cc1ccc(CSCc2ccc(C(=O)NC3CC3)o2)cc1	?	.	?	?	23.1µM	.
O=C(N/N=C/c1cc(Cl)cc([N+](=O)[O-])c1O)C1CC1	.	.	.	.	.	.
COc1ccccc1N(CC(=O)NCCSc1ccccc1)S(=O)(=O)c1ccc(C)cc1	?	/	/	/	16µM	/
O=C(CC(NC(=O)c1ccccc1)c1ccccc1)OCc1nc(-c2cccc(Cl)c2)no1 (stereo unspecified)	.	/	/	/	.	/
